# High-throughput results as filed in PubChem.
# Most compounds without a hit are left out; they make up all but 4.8% or so of the library.
# ssDAF12 agonist: S. stercoralis DAF-12 nuclear receptor activators, primary screen, cell-based, luminescence, HEK293, GRIP1 co-expression, lit1-tk-luc. Nuclear hormone receptor DAF-12 (Strongyloides stercoralis). HEK293 ssDAF-12/GRIP1 lit1-tk-luc reporter; % of 3 µM dafachronic acid response. activation, % at 6.8 µM. 370,000 compounds, 1% hits. AID 652126, 2013;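 active = activation above the mean over all tested compounds plus 3 SD, cut at about 0.9% in these data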;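 note: 0% = DMSO-only wells and 100% = 3 µM delta7-dafachronic acid wells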
# hcDAF12 agonist: H. contortus DAF-12 nuclear receptor activators, primary screen, cell-based, luminescence, HEK293, lit1-tk-luc reporter; HEK293 hcDAF-12 lit1-tk-luc reporter; 0% DMSO, 100% Δ7-dafachronic acid; activation, % at 6.8 µM; 370,000 compounds, 1.4% hits; AID 652067, 2013;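 active = activation above the mean of all tested compounds plus 3 SD, cut at about 5.5% in these data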;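 note: 100% = response to 3 µM Δ7-dafachronic acid high control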
# SMARCA2 act: SMARCA2 (BRM) function activators, primary screen, cell-based, luminescence, high throughput; MG213 cells, MMTV-luciferase reporter, dexamethasone, overnight; activation, % at 9.1 µM; 370,000 compounds, 1% hits; AID 652017, 2013; in the data active = activation above about 7.8%;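 note: 0% = vehicle wells and 100% = reference activator wells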
# hgDAF-12 ag: H. glycines DAF-12 receptor agonists, primary screen, cell-based, luminescence, HEK293, GAL4 fusion, UAS-luciferase | HEK293 GAL4-hgDAF12 UAS-luciferase reporter, agonist luminescence; normalized to butyrate control | AID 687014, 2013 | 370,000 compounds, 1.8% hits | Nuclear hormone receptor DAF-12 (Heterodera glycines), GAL4 fusion | activation, % at 6.8 µM;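 active = activation above a cutoff set at the mean of all screened compounds plus 3 SD, cut at about 10% in these data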;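 note: 0% = DMSO wells and 100% = sodium butyrate wells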
# DAX1 inh-1: DAX1 (NR0B1) inhibitors, primary screen, cell-based, HEK293, Gal4-DAX1, luciferase luminescence; Nuclear receptor subfamily 0 group B member 1 (Homo sapiens), P51843; HEK293 Gal4-DAX1 luciferase reporter; inhibition, % at 6.75 µM; 340,000 compounds, 0.99% hits; AID 504766, 2011;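 active = inhibition above the mean over all tested compounds plus 3 SD, cut at about 4.2% in these data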;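 note: 0% = DAX1-transfected cells with DMSO and 100% = empty-vector control cells with DMSO; inhibition shows as a rise in luminescence from relieved DAX1 repression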
# Target sequence (P51843 207-470 limits assumed): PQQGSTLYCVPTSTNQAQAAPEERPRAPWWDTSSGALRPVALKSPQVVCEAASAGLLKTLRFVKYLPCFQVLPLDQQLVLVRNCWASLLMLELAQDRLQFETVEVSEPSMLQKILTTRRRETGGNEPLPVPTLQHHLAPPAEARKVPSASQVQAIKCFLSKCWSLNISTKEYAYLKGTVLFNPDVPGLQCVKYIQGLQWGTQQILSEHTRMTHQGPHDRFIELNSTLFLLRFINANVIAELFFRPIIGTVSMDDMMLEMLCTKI
# DAX1 inh-2: DAX1 (NR0B1) inhibitors on StAR promoter, primary screen, cell-based, luminescence, SF-1 (NR5A1), full-length DAX-1; HEK293T StAR-luciferase reporter, SF-1/DAX-1 repression relief; inhibition, % at 6.8 µM; 370,000 compounds, 1.1% hits; AID 652010, 2013;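 active = inhibition above the mean over all tested compounds plus 3 SD, cut at about 3.6% in these data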;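 note: 0% = DAX-1 cells with DMSO and 100% = cells lacking DAX-1 with DMSO; higher inhibition means more luminescence from relief of DAX-1 repression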
# Starred values were filed as active, the others as inactive; . = no result shown.
SMILES,ssDAF12 agonist,hcDAF12 agonist,SMARCA2 act,hgDAF-12 ag,DAX1 inh-1,DAX1 inh-2
CNC(=O)NC(=O)COC(=O)CCCOc1ccc(OC)cc1,-0.6,-1.3,-3.6,-0.2,5.6*,0.2
Cc1[nH]c2ccccc2c1C(=O)c1c(N)[nH]c(C(=O)c2ccccc2)c1-c1ccc(Cl)cc1,-0.5,1.5,-7.0,0.1,.,1.0
COc1ccc(C(=O)COC(=O)c2cccnc2Cl)c(OC)c1,-0.6,0.4,3.5,12.6*,2.0,1.4
O=C(Cn1c(=O)n(Cc2ccco2)c(=O)c2ccccc21)Nc1cccc(Cl)c1,-1.1,1.5,-1.0,11.2*,1.5,0.0
C=CCN1[C@@H](C)[C@H](c2ccccc2)Oc2cccc(N3CCCC3)c2S1(=O)=O,-1.4,0.3,-1.7,0.6,.,0.1
CC(C)(C)c1ccc(-c2cc(NC(=O)Cc3c[nH]c4ccccc34)ccc2Nc2cccnc2)cc1,1.7*,3.0,-3.3,1.7,.,-0.2
COC(=O)[C@]12C[C@H](CC(=O)N3CCCCC3)C(=O)N(Cc3cccc4ccccc34)C1=C[C@H](C(C)C)O[C@@H]2C1CC1,-0.9,-1.9,-2.9,-1.7,.,2.0
CN(C)c1ccc(C(=O)c2ccccc2)cc1,2.0*,1.5,7.7,9.3,1.0,0.2
C[N+]1(C)CC2=Cc3ccccc3CC2C1 (stereo not given),-1.6,-1.3,-3.9,-0.9,4.8*,0.5
CCN1CCN(C(=O)c2cc3sccc3n2CC(=O)c2ccccc2)CC1,1.2*,1.9,-3.1,0.1,0.2,1.8
Cc1ccccc1CS(=O)(=O)Cc1ccc(C(=O)Nc2cccc(C)c2C)o1,-1.0,-3.5,-3.8,1.9,.,-0.1
CNC(=O)Nc1ccc(S(N)(=O)=O)cc1,-1.2,-0.9,1.1,-1.2,0.4,-0.3
NC(=O)C1CCN(C(=S)c2ccc(-c3ccc(Br)cc3)o2)CC1,-0.5,0.3,3.0,11.9*,.,2.2
Cc1ccc(C)n1NC(=O)c1ccccc1O,1.4*,4.1,-2.4,3.7,1.7,3.2
CCOc1ccc2nc(SCC(=O)N(C)C)[nH]c2c1,-0.6,2.3,7.9*,4.6,1.4,1.5
CCOC(=O)c1sc(NC(=O)c2cccnc2)nc1C,-0.6,5.9*,-1.0,1.2,1.7,-0.1
C(=N\Nc1nccc(-c2cccnc2)n1)/c1ccccc1,-1.0,2.1,2.4,7.4,.,1.0
O=C1CCN(Cc2ccccc2)C=C1c1ccc(Cl)cc1,-1.1,-1.5,-0.5,0.9,-0.4,-0.7
Cc1cc(C(=O)Nc2cccc(C(=O)O)c2)oc1C,0.4,5.1,3.5,10.5*,-3.8,3.3
O=C(CCc1ccccc1)N[C@H]1[C@H](O)CCC[C@@]12C(=O)N(Cc1ccccc1)c1ccc(-c3ccccc3)cc12,-0.7,-0.3,-6.2,-1.1,.,-0.7
CCN(Cc1cc(=O)[nH]c2ccccc12)C(=O)C(C)C,0.9*,5.1,-0.9,0.0,1.4,-0.2
Cc1cccc(NC(=O)Cn2c(O)c(N=NC(=O)c3ccccc3O)c3ccccc32)c1,0.7,6.0*,-5.8,2.0,-0.8,0.2
Cc1cccc(C)c1NC(=O)c1cnccn1,1.0*,-2.0,-0.7,-1.1,0.5,0.3
Cc1cc2cc(CN3C(=O)c4ccccc4C3=O)ccc2n1C,-0.3,6.1*,2.6,5.1,0.9,-0.8
COCCCNC(=O)C[C@H]1C[C@@]2(C(=O)OC)C(=C[C@H](C3CCCC3)O[C@@H]2C)N(Cc2ccco2)C1=O,-1.1,-2.0,-1.0,-0.1,.,-0.6
SMILES,ssDAF12 agonist,hcDAF12 agonist,SMARCA2 act,hgDAF-12 ag,DAX1 inh-1,DAX1 inh-2
CCOC(=O)C1(Cc2ccc(OC)cc2)CCN(C(=O)c2cc(C)on2)CC1,-1.1,0.2,-0.1,0.9,0.7,-0.2
O=C(Nc1ccc(Cl)cc1)c1ccc(OCC2CCCO2)cc1 (stereo not given),-0.9,-0.1,-0.2,12.6*,-1.7,0.0
CO/N=C(\CCC(=O)O)c1cccs1,-1.5,-1.1,-1.3,11.4*,1.0,0.7
Cc1ccc(Cn2cc(CN3[C@H](CC(C)C)COc4cc(Br)ccc4S3(=O)=O)nn2)cc1,-0.1,0.5,6.0,-1.3,.,0.8
Cc1cc(NC(C)c2ccccc2)n2ncc(-c3ccccc3)c2n1 (stereo not given),-0.3,1.8,7.3,7.5,4.7*,1.4
O=CN1CCN(C(=S)Nc2ccc(OC(F)F)cc2)CC1,-1.0,-1.8,-1.2,-0.2,0.6,0.5
COCc1nnc(NC(=O)COc2ccc3c(c2)OCO3)s1,-1.0,4.2,0.5,0.9,1.3,0.1
O=C(O)c1cc(S(=O)(=O)Nc2ccc3cn[nH]c3c2)ccc1O,1.0*,4.6,0.8,4.4,0.7,-0.3
O=C(O)c1cccc(COc2ccccc2Cl)c1,0.0,3.6,-2.4,6.8,-5.8,4.5*
CC(C)CN1C(=O)[C@]2(CC(=O)N(C)C2c2ccccc2)c2cc(-n3cc(CO)nn3)ccc21 (stereo not given in full),-0.1,-0.1,-4.7,-2.8,.,1.5
Cc1cccc(Cc2nnc(CCC(=O)N(C)CCc3ccccc3)o2)c1,-0.6,4.2,5.0,11.9*,1.7,1.7
Cc1cnc(C(=O)OC(C(=O)c2c[nH]c3ccccc23)c2ccccc2)cn1 (stereo not given),0.9*,1.2,-0.1,-0.2,0.5,2.3
CC1CCCCC1N(C(=O)c1cc(C2CC2)on1)C1CCCCCC1 (stereo not given),-1.2,1.9,-2.6,-3.9,.,-0.9
CCOC(=O)CCCNC(=O)OC1CC2CC1[C@H]1CCCCN1[C@H]2C (stereo not given in full),-1.4,-2.2,0.0,-0.1,.,0.5
O=C(N/N=C\c1cn[nH]c1-c1ccccc1)c1cccs1,0.0,1.6,3.4,12.5*,3.6,2.1
O=C(/C=C/Nc1ccc(Nc2ccccc2)cc1)c1cccs1,-1.2,-1.3,2.2,0.6,2.5,-0.8
CC(C)C[C@@H]1COc2cc(Br)ccc2S(=O)(=O)N1Cc1cn(Cc2ccc(Cl)cc2)nn1,-0.7,-1.6,3.1,2.0,.,-0.1
COc1ccc(CN2C[C@@]3(O)CC[C@@H](O)[C@@H](OC)[C@@H]3[C@@](C)(O)[C@@H]2CC=C(C)C)cc1,-0.5,-0.9,-2.5,3.6,.,1.0
